The source of these data is PubChem BioAssay (NCI).

Compounds without any hit were thinned out: in the full panel of roughly 83,000, 20% have a hit.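 Values shown are percent growth following 48 h exposure of cells in 96-well plates to a single concentration of compound; below 10 was considered active.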 Values without a mark were called inactive. Activity calls are given as the source filed them.

Common to all, as to test: NCI-60 one-dose screen, 48 h (100 = growth as untreated, 0 = no growth, -100 = all killed)
Holding throughout (conditions): 10 µM unless noted

The test system of assay [1] is NCI-H23 lung.
Assay [2] concerns NCI-H226 lung.
Assay [3] relates to NCI-H322M lung.
In assay [4] the test system is NCI-H460 lung.
The test system of assay [5] is HOP-92 NSCLC.
Assay [6] concerns NCI-H522 lung.
The subject of assay [7] is A549/ATCC NSCLC.
Assay [8] concerns 786-0 renal.
For assay [9], the system named is COLO 205 colon.
Assay [10] relates to DU-145 prostate.
The subject of assay [11] is K-562 leukemia.
The subject of assay [12] is MALME-3M melanoma.
The test system of assay [13] is MDA-MB-231 breast.
Assay [14] relates to RXF 393 renal.
Assay [15] has as its system SF-268 CNS.
The subject of assay [16] is SF-295 CNS.
The subject of assay [17] is SF-539 CNS.
Assay [18] has as its system UACC-257 melanoma.
Assay [19] deals with M14 melanoma.

Turning to `CCOc1ccc(/C=N\N=C\c2ccc(OCC)cc2)cc1`, the growth is 79.5% in assay [1]; 89.1% in assay [2]; 99.1% in [3]; 51.7% in [4]; 84.4% in [5]; 51.9% in [6]. Also, the growth is 94.2% in [7]; 105% in assay [8]; 96.6% in assay [9]; 17% in assay [10]; 86.7% in assay [11]; 115% in assay [12]. For the same compound, the growth is 83.6% in assay [13]; 84.9% in assay [14]; 94% in assay [15]; 95.9% in [16]; 96.4% in assay [17]; 99% in assay [18]. In addition, in [19], the growth was 85.3%.

Take `CSCCC(NC(=O)c1ccccc1)C(=O)N/N=C1\S/C(=C/c2ccc(Cl)cc2)C(=O)N1C` (stereo unspecified): the growth in assay [1] is 90%; in assay [2] it was 86.9%; in assay [3], 90.4%; in [5], 70.8%; in [6] it was 80.7%; in assay [7] it was 79.9%. Further, the growth in assay [8] is 91.4%; in [9], 101%; in [10], 75.1%; in assay [11], 41.6%; in [12], 83.3%; in [13], 75.6%. Moreover, the growth in [14] was 75.5%; in [15], 74.1%; in [16], 75.2%; in assay [17], 93.5%; in assay [18], 89.8%; in assay [19], 86.6%.

Turning to `CC1(C)CCC(S(=O)(=O)c2ccc3c(c2)/C(=N\O)c2cc(S(=O)(=O)N4CCN(c5ccc(F)cc5O)CC4)ccc2-3)CC1`, the growth in assay [1] was -76.8% (active); in assay [2] it was -57% (active); in assay [3], -46.9% (active); in assay [4], -78% (active); in assay [5], -50.4% (active); in assay [6], -82.6% (active). In addition, the growth in assay [7] is -92.9% (active); in assay [8], -89.9% (active); in assay [9], -88.8% (active); in assay [10], -46% (active); in [11] it was -78.4% (active); in assay [12], -70.5% (active). Also, the growth in assay [13] is -63.7% (active); in assay [14], -90% (active); in assay [15], -54.4% (active); in [16], -57.1% (active); in [17], -88.2% (active); in assay [18], -80.6% (active). Besides, the growth in assay [19] was -81.9% (active).

Take `CCC(C)Nc1ccc(NC(C)CC)cc1` (stereo unspecified): the growth was 74.5% in assay [1]; 91.3% in [2]; 86.4% in [3]; 101% in assay [4]; 90.5% in assay [5]; 54.9% in [6]. The growth in assay [7] is 94.7%; in assay [8], 74%; in [9], 9.48% (active); in assay [10] it was 109%; in assay [11] it was 54.2%; in assay [12], 73.4%. The growth in assay [13] is 82%; in [14] it was 81.8%; in assay [15] it was 96.6%; in assay [16], 111%; in [17], 90.7%; in [18] it was 21.1%. The growth in assay [19] was 98.9%.

Take `C=CCn1c(SCC(=O)Nc2ccc(C(=O)/C=C/c3ccc(OC)cc3)cc2)nnc1-c1ccccc1`: the growth in assay [1] was 94.2%; in assay [2] it was 90.3%; in assay [3], 89%; in assay [4], 103%; in assay [5], 86%; in assay [6] it was 80.7%. The growth in assay [8] was 73.3%; in [9] it was 101%; in assay [10], 93.8%; in assay [11] it was 91.5%; in assay [12], 88.2%; in assay [13], 76.2%. The growth was 115% in assay [14]; 80.9% in [15]; 90.4% in assay [16]; 98.2% in assay [17]; 104% in [18]; 81.5% in [19].

As for `CCOC(=O)c1c(C)nc2c(c1N)CC(=O)N2Cc1cc(OC)c(OC)c(OC)c1`, the growth in assay [1] is 39.7%; in assay [2], 70.5%; in assay [3], 81.3%; in assay [4] it was 17.6%; in [5], 62.6%; in assay [6], 33.2%. For the same compound, the growth is 66.2% in [8]; 20.4% in [9]; 80.6% in [10]; 14.6% in [11]; 45% in assay [12]; 55.3% in assay [13]. Further, the growth is 73.2% in assay [14]; 69.5% in [15]; 39.5% in assay [16]; 66.2% in assay [17]; 53% in assay [18]; 28.1% in assay [19].

As for `CC(/C=C1\SC(=S)N(CC(=O)NC(Cc2c[nH]c3ccccc23)C(=O)O)C1=O)=C\c1ccccc1` (stereo unspecified), the growth was 99.9% in [1]; 102% in [2]; 102% in assay [3]; 93.3% in assay [6]; 103% in assay [7]; 102% in assay [8]. For the same compound, the growth in assay [9] was 116%; in assay [10] it was 112%; in assay [11], 107%; in assay [12] it was 107%; in assay [13], 104%; in assay [14], 106%. For the same compound, the growth in [15] is 92.8%; in [16] it was 104%; in [17], 104%; in [18], 100%; in assay [19], 103%.

In the case of `O=C1/C(=C/c2ccc(C(F)(F)F)cc2)COc2ccc(O)c(O)c21`, the growth in assay [1] is 38%; in assay [2], 81.1%; in [3], 50.2%; in [4], 25.8%; in assay [6] it was -50.3% (active); in [7], 54.2%. Also, the growth in assay [8] is -78.6% (active); in assay [9], 12.3%; in assay [10], 16.1%; in [11], 3.76% (active); in assay [12], 23.6%; in assay [13], -10% (active). The growth in assay [14] is 24.5%; in assay [15], -0.987% (active); in assay [16], 85.8%; in assay [17] it was -83.9% (active); in [18] it was 25.3%; in assay [19], 42.3%.
